# Measured values from PMC7862700, “An all-to-all approach to the identification of sequence-specific readers for epigenetic DNA modifications on cytosine”.
# Assays:
# Test in all cases: DAPPL (digital affinity profiling via proximity ligation, sequencing); 10 mM Tris-HCl pH 7.5, 50 mM NaCl, 1 mM DTT, 4% glycerol, room temperature, 30 min; GST-TFs on glutathione beads, 16-mer random dsDNA library, 0.1% formaldehyde crosslink after washing; high values mean tight binding
# FLI1 = molecular target: T1, FLI1 (Homo sapiens, UniProt Q01543 1-452); settings: protein: recombinant; tags: N-terminal GST; dsDNA, one strand shown
# T1 sequence: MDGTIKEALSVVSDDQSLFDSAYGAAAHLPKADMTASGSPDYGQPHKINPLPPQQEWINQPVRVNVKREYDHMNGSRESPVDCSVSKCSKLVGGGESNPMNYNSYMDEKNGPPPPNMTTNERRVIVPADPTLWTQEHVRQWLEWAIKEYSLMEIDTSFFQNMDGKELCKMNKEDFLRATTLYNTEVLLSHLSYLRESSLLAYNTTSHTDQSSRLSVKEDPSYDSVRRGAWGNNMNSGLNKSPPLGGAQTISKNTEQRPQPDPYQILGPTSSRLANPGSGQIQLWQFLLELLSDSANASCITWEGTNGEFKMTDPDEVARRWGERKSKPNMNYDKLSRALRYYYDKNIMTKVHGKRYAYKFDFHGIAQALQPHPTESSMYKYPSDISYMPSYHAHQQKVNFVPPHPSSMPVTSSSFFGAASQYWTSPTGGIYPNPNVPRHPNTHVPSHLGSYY
# Outline: (§1)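 Binding signal is defined as a hexamer's read frequency for one factor over its frequency for the tag-only sample. To obtain reads, GST-fused human transcription factors were expressed in yeast, captured on glutathione beads, barcoded with DNA and pooled with that sample. Pools met 200 nmole of a 16-mer random double-stranded DNA library in Tris/NaCl/DTT/glycerol buffer for 30 min at room temperature before washing, 0.1% formaldehyde crosslinking, proximity ligation (BsaI/T4 ligase, 1 h, 37 °C), PCR and Illumina NextSeq500 sequencing.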
# ELK1 = molecular target: T2, ELK1 (Homo sapiens, UniProt P19419 1-428); settings: protein: recombinant; tags: N-terminal GST; dsDNA, one strand shown
# T2 sequence: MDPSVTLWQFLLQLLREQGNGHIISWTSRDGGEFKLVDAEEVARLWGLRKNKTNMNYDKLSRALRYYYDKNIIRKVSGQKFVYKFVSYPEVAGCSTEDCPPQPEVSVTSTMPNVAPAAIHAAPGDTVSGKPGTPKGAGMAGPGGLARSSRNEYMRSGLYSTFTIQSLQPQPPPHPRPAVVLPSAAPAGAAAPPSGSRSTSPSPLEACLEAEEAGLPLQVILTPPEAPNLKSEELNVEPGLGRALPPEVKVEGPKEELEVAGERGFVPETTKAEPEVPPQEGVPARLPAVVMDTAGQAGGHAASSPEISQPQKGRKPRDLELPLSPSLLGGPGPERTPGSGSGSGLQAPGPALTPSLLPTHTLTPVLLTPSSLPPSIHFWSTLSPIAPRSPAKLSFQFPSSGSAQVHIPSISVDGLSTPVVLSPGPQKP
# Outline: as §1
# GABPA = molecular target: T3, GABPA (Homo sapiens, UniProt Q06546 1-454); settings: protein: recombinant; tags: N-terminal GST; dsDNA, one strand shown
# T3 sequence: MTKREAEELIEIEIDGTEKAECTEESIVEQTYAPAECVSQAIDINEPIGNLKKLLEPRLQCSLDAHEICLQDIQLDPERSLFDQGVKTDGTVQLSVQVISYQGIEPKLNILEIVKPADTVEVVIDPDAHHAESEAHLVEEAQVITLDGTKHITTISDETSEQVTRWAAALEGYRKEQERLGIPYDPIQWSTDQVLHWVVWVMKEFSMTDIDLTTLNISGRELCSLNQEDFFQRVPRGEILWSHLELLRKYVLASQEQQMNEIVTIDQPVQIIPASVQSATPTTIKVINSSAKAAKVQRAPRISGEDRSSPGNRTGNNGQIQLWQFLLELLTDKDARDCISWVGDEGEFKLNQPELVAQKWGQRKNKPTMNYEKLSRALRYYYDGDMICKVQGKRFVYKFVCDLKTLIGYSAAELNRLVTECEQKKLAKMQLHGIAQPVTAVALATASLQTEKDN
# Outline: as §1
# ERG = molecular target: T4, ERG (Homo sapiens, UniProt P11308 1-479); settings: protein: recombinant; tags: N-terminal GST; dsDNA, one strand shown
# T4 sequence: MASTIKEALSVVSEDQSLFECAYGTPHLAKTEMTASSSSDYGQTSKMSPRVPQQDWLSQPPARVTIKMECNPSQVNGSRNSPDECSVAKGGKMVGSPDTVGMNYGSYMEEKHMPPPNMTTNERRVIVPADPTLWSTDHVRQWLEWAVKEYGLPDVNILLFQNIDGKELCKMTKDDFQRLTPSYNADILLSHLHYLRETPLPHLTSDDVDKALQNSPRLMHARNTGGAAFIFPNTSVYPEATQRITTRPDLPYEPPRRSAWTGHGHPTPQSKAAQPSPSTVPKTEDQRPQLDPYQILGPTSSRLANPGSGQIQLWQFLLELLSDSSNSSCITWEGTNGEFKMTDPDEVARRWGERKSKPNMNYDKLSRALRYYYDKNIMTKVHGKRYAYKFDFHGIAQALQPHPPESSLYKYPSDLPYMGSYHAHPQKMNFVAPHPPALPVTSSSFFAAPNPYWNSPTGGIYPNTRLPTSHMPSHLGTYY
# Outline: as §1
# ELF1 = ELF1 (Homo sapiens, UniProt P32519 1-619); settings: protein: recombinant; tags: N-terminal GST; dsDNA, one strand shown
# Chain of ELF1 (P32519 whole entry): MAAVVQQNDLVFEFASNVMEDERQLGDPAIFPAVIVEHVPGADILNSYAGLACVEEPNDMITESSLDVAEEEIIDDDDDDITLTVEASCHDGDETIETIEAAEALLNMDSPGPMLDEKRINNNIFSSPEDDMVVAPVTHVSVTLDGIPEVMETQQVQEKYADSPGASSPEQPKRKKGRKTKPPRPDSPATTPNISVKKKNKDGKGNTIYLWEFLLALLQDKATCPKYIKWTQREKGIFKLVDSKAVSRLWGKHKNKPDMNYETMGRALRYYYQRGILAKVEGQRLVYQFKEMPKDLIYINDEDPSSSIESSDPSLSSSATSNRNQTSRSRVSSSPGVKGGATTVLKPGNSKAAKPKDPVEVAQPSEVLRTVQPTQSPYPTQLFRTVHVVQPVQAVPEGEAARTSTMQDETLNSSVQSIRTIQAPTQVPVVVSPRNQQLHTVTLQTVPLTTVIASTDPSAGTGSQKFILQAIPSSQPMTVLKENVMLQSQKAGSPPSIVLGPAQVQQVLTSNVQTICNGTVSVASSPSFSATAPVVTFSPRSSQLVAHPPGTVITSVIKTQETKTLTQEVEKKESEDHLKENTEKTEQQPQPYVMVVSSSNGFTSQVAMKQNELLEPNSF
# Outline: as §1
# EHF = molecular target: T5, EHF (Homo sapiens, UniProt Q9NZC4 1-300); settings: protein: recombinant; tags: N-terminal GST; dsDNA, one strand shown
# T5 sequence: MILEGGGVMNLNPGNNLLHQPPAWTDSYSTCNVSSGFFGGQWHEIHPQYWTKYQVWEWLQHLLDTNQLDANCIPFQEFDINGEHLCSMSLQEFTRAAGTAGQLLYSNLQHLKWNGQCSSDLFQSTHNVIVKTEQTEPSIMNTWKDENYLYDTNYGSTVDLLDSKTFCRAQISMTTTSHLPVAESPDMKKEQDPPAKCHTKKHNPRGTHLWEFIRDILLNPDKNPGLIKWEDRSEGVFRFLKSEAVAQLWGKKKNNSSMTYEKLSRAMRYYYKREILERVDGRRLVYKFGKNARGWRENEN
# Outline: as §1
# SPI1 = SPI1 (Homo sapiens, UniProt P17947 1-270); settings: protein: recombinant; tags: N-terminal GST; dsDNA, one strand shown
# Outline: as §1
# SPIB = SPIB (Homo sapiens, UniProt Q01892 1-262); settings: protein: recombinant; tags: N-terminal GST; dsDNA, one strand shown
# Chain of SPIB (Q01892 whole entry): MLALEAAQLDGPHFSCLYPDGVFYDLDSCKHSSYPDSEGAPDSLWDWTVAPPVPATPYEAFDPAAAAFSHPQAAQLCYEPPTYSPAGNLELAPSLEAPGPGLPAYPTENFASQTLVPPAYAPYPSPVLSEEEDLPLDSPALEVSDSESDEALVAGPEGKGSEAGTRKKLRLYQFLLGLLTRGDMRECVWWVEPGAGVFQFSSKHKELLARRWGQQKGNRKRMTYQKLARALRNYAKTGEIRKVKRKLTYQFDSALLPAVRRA
# Outline: as §1
# ELK3 = molecular target: T6, ELK3 (Homo sapiens, UniProt P41970 1-407); settings: protein: recombinant; tags: N-terminal GST; dsDNA, one strand shown
# T6 sequence: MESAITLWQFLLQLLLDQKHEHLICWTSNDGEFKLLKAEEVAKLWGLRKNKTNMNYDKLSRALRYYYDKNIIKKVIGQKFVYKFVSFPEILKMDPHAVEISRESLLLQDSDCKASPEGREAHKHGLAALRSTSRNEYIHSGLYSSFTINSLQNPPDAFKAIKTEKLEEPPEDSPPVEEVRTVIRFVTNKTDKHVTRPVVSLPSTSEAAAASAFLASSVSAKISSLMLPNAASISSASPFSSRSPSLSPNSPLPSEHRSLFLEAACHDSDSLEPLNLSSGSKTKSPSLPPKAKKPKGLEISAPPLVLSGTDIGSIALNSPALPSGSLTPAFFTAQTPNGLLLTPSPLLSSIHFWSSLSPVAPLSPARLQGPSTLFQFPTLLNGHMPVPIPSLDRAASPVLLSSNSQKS
# Outline: as §1
# FEV = molecular target: T7, FEV (Homo sapiens, UniProt Q99581 1-238); settings: protein: recombinant; tags: N-terminal GST; dsDNA, one strand shown
# T7 sequence: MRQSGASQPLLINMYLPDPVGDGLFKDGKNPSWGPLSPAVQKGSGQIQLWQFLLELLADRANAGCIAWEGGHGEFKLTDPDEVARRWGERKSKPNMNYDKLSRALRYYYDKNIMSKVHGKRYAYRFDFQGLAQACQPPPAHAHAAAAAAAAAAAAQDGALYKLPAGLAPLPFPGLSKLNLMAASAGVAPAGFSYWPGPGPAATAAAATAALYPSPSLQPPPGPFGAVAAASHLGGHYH
# Outline: as §1
# ETV5 = ETV5 (Homo sapiens, UniProt P41161 1-510); settings: protein: recombinant; tags: N-terminal GST; dsDNA, one strand shown
# Chain of ETV5 (P41161 whole entry): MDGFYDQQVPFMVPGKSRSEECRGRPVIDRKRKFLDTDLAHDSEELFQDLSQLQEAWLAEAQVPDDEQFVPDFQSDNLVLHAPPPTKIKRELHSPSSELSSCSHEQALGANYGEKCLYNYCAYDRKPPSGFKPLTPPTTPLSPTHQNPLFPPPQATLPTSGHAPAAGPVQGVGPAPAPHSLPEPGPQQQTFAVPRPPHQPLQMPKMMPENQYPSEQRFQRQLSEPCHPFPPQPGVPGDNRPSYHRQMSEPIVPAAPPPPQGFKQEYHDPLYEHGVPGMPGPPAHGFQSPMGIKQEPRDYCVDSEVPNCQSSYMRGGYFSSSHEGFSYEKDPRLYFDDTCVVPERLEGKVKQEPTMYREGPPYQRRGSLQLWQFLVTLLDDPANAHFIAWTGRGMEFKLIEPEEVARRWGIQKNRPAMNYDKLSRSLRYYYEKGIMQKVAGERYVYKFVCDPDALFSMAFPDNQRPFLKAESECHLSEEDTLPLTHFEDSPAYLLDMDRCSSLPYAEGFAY
# Outline: as §1
# HSF1 = HSF1 (Homo sapiens, UniProt Q00613 1-529); settings: protein: recombinant; tags: N-terminal GST; chain copies: 3; dsDNA, one strand shown
# Chain of HSF1 (Q00613 whole entry): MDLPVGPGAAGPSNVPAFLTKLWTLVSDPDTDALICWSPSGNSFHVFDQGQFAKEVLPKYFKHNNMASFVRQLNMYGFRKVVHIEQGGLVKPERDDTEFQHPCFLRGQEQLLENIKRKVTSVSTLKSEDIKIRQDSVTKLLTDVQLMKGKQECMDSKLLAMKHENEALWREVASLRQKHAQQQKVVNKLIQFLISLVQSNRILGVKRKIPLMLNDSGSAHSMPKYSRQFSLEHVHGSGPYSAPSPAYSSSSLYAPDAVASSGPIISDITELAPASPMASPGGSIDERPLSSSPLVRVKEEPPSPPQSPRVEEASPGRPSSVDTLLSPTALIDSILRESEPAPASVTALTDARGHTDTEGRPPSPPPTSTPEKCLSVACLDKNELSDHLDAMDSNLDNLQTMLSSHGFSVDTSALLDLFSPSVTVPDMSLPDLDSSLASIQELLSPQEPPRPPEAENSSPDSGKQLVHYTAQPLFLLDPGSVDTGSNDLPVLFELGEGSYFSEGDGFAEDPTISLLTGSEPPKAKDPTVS
# Outline: as §1
# SPIC = molecular target: T8, SPIC (Homo sapiens, UniProt Q8N5J4 1-248); settings: protein: recombinant; tags: N-terminal GST; dsDNA, one strand shown
# T8 sequence: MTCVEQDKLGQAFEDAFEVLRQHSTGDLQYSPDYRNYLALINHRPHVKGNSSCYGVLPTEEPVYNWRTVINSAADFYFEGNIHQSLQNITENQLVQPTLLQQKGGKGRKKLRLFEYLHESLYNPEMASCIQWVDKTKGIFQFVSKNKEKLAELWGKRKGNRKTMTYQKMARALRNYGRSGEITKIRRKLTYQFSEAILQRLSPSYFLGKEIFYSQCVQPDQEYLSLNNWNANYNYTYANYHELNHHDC
# Outline: as §1
# ELF4 = ELF4 (Homo sapiens, UniProt Q99607 1-663); settings: protein: recombinant; tags: N-terminal GST; dsDNA, one strand shown
# Chain of ELF4 (Q99607 whole entry): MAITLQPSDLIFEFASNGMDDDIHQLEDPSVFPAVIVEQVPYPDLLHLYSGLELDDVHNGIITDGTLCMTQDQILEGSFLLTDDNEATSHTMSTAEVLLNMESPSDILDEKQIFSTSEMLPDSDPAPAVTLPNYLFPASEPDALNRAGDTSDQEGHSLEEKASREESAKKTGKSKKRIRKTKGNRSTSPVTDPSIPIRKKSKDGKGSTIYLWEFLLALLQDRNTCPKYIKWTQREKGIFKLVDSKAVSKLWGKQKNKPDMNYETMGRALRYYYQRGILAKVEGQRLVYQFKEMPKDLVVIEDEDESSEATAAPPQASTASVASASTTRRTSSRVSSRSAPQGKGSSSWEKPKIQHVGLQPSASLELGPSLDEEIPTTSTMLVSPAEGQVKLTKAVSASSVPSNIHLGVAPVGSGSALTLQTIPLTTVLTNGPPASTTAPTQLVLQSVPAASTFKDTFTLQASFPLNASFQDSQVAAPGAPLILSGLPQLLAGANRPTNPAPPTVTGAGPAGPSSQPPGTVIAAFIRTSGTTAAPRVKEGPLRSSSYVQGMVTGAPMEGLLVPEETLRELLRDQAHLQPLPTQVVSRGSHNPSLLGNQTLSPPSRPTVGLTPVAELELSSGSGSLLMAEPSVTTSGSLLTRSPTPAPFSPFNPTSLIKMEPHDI
# Outline: as §1
# ELK4 = molecular target: T9, ELK4 (Homo sapiens, UniProt P28324-2 1-405); settings: protein: recombinant; tags: N-terminal GST; dsDNA, one strand shown
# T9 sequence: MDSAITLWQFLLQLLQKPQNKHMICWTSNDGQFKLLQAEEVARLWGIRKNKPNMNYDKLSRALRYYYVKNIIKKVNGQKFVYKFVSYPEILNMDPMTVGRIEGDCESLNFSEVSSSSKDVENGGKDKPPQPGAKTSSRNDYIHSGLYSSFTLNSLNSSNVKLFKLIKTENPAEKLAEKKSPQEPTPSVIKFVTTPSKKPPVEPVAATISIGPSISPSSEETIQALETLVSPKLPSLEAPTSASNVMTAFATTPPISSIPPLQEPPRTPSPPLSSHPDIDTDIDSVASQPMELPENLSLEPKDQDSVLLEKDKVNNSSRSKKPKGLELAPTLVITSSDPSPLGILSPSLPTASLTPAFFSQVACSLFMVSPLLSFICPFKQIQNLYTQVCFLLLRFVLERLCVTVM
# Outline: as §1
# ELF3 = molecular target: T10, ELF3 (Homo sapiens, UniProt P78545 1-371); settings: protein: recombinant; tags: N-terminal GST; dsDNA, one strand shown
# T10 sequence: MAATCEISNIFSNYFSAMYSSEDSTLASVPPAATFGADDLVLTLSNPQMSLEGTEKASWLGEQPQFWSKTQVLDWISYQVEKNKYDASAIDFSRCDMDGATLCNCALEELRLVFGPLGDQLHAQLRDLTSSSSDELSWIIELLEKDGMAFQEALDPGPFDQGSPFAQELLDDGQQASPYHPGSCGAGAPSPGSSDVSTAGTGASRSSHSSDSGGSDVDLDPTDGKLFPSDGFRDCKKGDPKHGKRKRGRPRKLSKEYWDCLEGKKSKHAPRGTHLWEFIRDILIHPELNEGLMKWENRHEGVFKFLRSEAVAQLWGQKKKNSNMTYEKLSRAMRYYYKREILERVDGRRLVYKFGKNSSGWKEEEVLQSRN
# Outline: as §1
# CRX = CRX (Homo sapiens, UniProt O43186 1-299); settings: protein: recombinant; tags: N-terminal GST; dsDNA, one strand shown
# Chain of CRX (O43186 whole entry): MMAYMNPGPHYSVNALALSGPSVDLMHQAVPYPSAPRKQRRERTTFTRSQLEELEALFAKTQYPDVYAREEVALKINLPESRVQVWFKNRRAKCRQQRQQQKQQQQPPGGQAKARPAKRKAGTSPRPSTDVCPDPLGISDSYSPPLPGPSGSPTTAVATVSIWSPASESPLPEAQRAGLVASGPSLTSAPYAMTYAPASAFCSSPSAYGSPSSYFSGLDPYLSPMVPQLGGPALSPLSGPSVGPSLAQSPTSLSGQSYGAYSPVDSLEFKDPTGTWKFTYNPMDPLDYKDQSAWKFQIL
# Outline: as §1
# ETV1 = ETV1 (Homo sapiens, UniProt P50549 1-477); settings: protein: recombinant; tags: N-terminal GST; dsDNA, one strand shown
# Chain of ETV1 (P50549 whole entry): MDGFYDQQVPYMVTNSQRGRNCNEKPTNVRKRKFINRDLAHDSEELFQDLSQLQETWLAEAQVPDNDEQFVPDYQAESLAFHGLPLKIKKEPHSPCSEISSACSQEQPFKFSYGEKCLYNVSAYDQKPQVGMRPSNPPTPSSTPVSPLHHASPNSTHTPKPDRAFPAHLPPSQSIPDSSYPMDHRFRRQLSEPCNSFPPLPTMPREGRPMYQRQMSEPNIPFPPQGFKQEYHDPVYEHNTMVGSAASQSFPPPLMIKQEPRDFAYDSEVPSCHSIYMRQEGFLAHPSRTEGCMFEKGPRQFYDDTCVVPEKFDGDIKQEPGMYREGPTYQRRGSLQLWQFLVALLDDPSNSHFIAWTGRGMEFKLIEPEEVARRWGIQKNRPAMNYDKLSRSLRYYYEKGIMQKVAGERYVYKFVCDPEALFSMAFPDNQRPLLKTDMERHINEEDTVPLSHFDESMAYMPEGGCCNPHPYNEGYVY
# Outline: as §1
sequence,measurement,setting,value
GAATAT,binding signal,FLI1,"1.08 fold enrichment (6-mer frequency, TF over GST control)"
same,binding signal,ELK1,"1.08 fold enrichment (6-mer frequency, TF over GST control)"
same,binding signal,GABPA,"1.11 fold enrichment (6-mer frequency, TF over GST control)"
same,binding signal,ERG,"1.04 fold enrichment (6-mer frequency, TF over GST control)"
same,binding signal,ELF1,"1.12 fold enrichment (6-mer frequency, TF over GST control)"
same,binding signal,EHF,"1.04 fold enrichment (6-mer frequency, TF over GST control)"
same,binding signal,SPI1,"1.08 fold enrichment (6-mer frequency, TF over GST control)"
same,binding signal,SPIB,"1.01 fold enrichment (6-mer frequency, TF over GST control)"
same,binding signal,ELK3,"1.12 fold enrichment (6-mer frequency, TF over GST control)"
same,binding signal,FEV,"1.03 fold enrichment (6-mer frequency, TF over GST control)"
same,binding signal,ETV5,"1.07 fold enrichment (6-mer frequency, TF over GST control)"
same,binding signal,HSF1,"1.67 fold enrichment (6-mer frequency, TF over GST control)"
same,binding signal,SPIC,"1.13 fold enrichment (6-mer frequency, TF over GST control)"
same,binding signal,ELF4,"1.05 fold enrichment (6-mer frequency, TF over GST control)"
same,binding signal,ELK4,"1.07 fold enrichment (6-mer frequency, TF over GST control)"
same,binding signal,ELF3,"1.09 fold enrichment (6-mer frequency, TF over GST control)"
same,binding signal,CRX,"1.2 fold enrichment (6-mer frequency, TF over GST control)"
same,binding signal,ETV1,"1.03 fold enrichment (6-mer frequency, TF over GST control)"
